Laboratory results published in PubChem BioAssay (NCATS).
Inconclusive results are not listed. A call without a number means that no potency is given here. The source made the active and inactive calls. Calls follow the shape of the full dose curve.

Experiment: Cytotoxicity counterscreen for inhibitors of SARS-CoV-2 cell entry (AID 1645845); also: nearly all actives have a fitted effect of over 50% in size
Conditions: cell viability (SARS-CoV-2 entry assay cells); series mostly up to 57.1 µM
Method in brief: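 HEK293-ACE2 cells (Expi293F stably expressing human ACE2) seeded overnight, then compound for 1 h plus 48 h at 37C. Viability as ATP content by luminescence; normalized to wells with cells and media-only wells.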

| SMILES | Potency |
| --- | --- |
| CN(C)CCCOc1nn(Cc2ccccc2)c2ccccc12 | inactive |
| Nc1c2c(nc3ccccc13)CCCC2 | inactive |
| Cc1ncc(CSSCc2cnc(C)c(O)c2CO)c(CO)c1O | inactive |
| O=C(Nc1ccc([N+](=O)[O-])cc1)Nc1ccc([N+](=O)[O-])cc1 | inactive |
| COc1cc(N)c(Cl)cc1C(=O)NC1CCN(CCCOc2ccc(F)cc2)CC1OC (stereo not drawn) | inactive |
| CCCCOc1ccc(C(=O)CCN2CCCCC2)cc1 | inactive |
| C=CCOc1cc(Cl)ccc1C(=O)NCCN(CC)CC | inactive |
| CC[N+]1(CC)CCC(=C(c2ccccc2)c2ccccc2)C1C (stereo not drawn) | inactive |
| C(=C\c1ccccc1)/CN1CCN(C(c2ccccc2)c2ccccc2)CC1 | inactive |
| CN(C)CCn1nnnc1SCC1=C(C(=O)O)N2C(=O)[C@@H](NC(=O)Cc3csc(N)n3)[C@H]2SC1 | inactive |
| CN(C)CCN1C(=O)c2ccccc2N(C)c2ccccc21 | inactive |
| N[C@H](C(=O)O)[C@@H](O)c1ccc(O)c(O)c1 | inactive |
| CCC(C)(C)c1ccc(CC(C)CN2C[C@@H](C)O[C@@H](C)C2)cc1 (stereo partly drawn) | inactive |
| CCCS(=O)c1ccc2nc(NC(=O)OC)[nH]c2c1 (stereo not drawn) | inactive |
| Oc1cccc(-c2c3nc(c(-c4cccc(O)c4)c4ccc([nH]4)c(-c4cccc(O)c4)c4nc(c(-c5cccc(O)c5)c5ccc2[nH]5)CC4)C=C3)c1 | inactive |
| Nc1c(NC/C=C\COc2cc(CN3CCCCC3)ccn2)c(=O)c1=O | inactive |
| OC[C@@H](O)[C@H](O)[C@H](O)[C@@H](O)CO | inactive |
| Cc1ccc(N(CC2=NCCN2)c2cccc(O)c2)cc1 | inactive |
